# Bioassay records (PubChem)
# Calb FLC: C. albicans growth modulation with fluconazole; AID 1979; C. albicans CaCi-2 (fluconazole-resistant clinical isolate) + fluconazole, Alamar Blue growth, 48 h; growth inhibition, % (no concentration beside the values); hit rate 0.57% among 300,000;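 active means growth inhibition above about 58% in most replicates, limit read from the data, passing the limit was not always enough; inconclusive means exactly half the replicates above a set limit; inactive means most replicates below a set limit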;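 further: all wells also contain fluconazole at 8 µg/ml as a sub-toxic cotreatment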
# Platelet DG rel: platelet dense granule release activity; human platelet-rich plasma, SFLLRN dense granule ATP release, luminescence; inhibition, %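 (compounds screened at 7.5 µM in platelet-rich plasma)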; hit rate 0.22% among 300,000; AID 1663;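 active means mean replicate score, as percent of positive control, at or above 50; inconclusive means mean below 50 but at least one replicate at or above 50; inactive means mean and every replicate below 50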
# SKKanGAS inh: inhibitors of SKKanGAS S. pyogenes growth in kanamycin (SK-promoter or general growth effect); BacTiter-Glo, 6 h; inhibition, % at 7.5 µM; hit rate 1.3% among 300,000; AID 1662;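 active means mean replicate score, as percent of positive control median, at least 50; inconclusive means mean below 50 but one replicate at or above 50; inactive means mean and every replicate below 50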;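 further: strain carries kanamycin resistance gene driven by streptokinase promoter and grows in 40 µg/ml kanamycin; loss of luminescence reflects streptokinase promoter inhibition or plain growth inhibition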
# CR mimetic SO: lowers age-related superoxide in aged yeast cells; superoxide response (% of plate mean), % at 10 µM; hit rate 0.18% among 330,000; S. cerevisiae aged cells, superoxide DHE fluorescence; active compounds read low; AID 2690;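 active means superoxide response under a set limit, about three screen SD below normal, cut at about 65% in these data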;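 further: yeast aged for seven days with compound at 30 °C before DHE staining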
# PolyA inh: blocks polyadenylation in yeast reporter cells; activity score, % at 12 µM; S. cerevisiae SKY197-pL101 polyadenylation reporter, beta-gal luminescence; efflux-impaired pdr1/pdr3 knockout yeast; score 100 = 6 SD above DMSO; hit rate 0.02% among 300,000;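 active means lowest replicate activity score at least 50, where 100 means six control SD above control mean; inconclusive means lowest score under 50 but half or more replicates reach 50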;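 further: yeast exposed to compound for 9 h at 30 °C; higher score means more reporter readthrough which indicates perturbed polyadenylation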
# Numbers stand for hits; - = inactive; ? = inconclusive; . = no result given. Compounds with a hit are over-represented: about 2% of the library has one in this group of screens.
SMILES,Calb FLC,Platelet DG rel,SKKanGAS inh,CR mimetic SO,PolyA inh
CN(C(=O)c1cccc(NC(=O)Cc2cccc([N+](=O)[O-])c2)c1)C1CC1,.,.,.,-,.
Cc1onc(-c2ccccc2)c1C(=O)NC(=S)NNC(=O)c1ccc(O)cc1,-,-,106,-,-
CCOc1ccccc1C(C(=O)NCCOC)N(CCOC)C(=O)Cn1nnc2ccccc21 (stereo unspecified),-,-,-,-,-
O=C1c2ccccc2CC1(Cc1ccccc1)Cc1ccccc1,-,-,57,-,-
Cc1cccc(Sc2nc(-c3ccccc3)ncc2C(=O)O)c1,109,-,-,-,-
CNc1nc(N)c([N+](=O)[O-])c(Nc2ccccc2OC)n1,-,-,-,-,-
O=C(Nc1nccs1)c1c(O)c2cccc3c2n(c1=O)CCC3,-,-,100,-,-
CCSc1nnc(NC(=O)c2nc(-c3ccccc3)n(-c3ccccc3)n2)s1,-,-,63,-,-
Brc1ccc(CSc2nnc(-c3cnccn3)n2Cc2ccco2)cc1,99,-,-,-,-
COc1ccc(-c2csc(-c3ccccc3)n2)c(OC)c1,98.7,-,-,-,-
COc1cc(C(=O)O)c2c(c1C)OC(=O)c1c(C)cc(O)c(C=O)c1O2,-,-,-,-,-
CN(/N=C/c1ccc(Cl)cc1)c1ncc(Cl)cc1C(F)(F)F,-,-,73,-,-
Cn1cc(S(=O)(=O)NC2CCCCC2)c(=O)n(C)c1=O,-,-,-,-,-
Cc1c(CCOC(=O)CC23CC4CC(CC(C4)C2)C3)sc[n+]1Cc1ccccc1,99.8,-,-,-,-
CCOC(=O)Nc1sc2nc(C)cc(C)c2c1-n1cccc1,-,.,-,-,-
Cc1cc(C)c2c(-n3cccc3)c(C(=O)NNS(=O)(=O)c3ccc(Br)cc3)sc2n1,-,-,59,-,-
Cc1ccc(-n2c(SCC(=O)Nc3ccc4c5c(cccc35)CC4)nc(O)cc2=O)cc1,-,-,51.6,-,-
C/C(CC(=O)N1CCN(C=O)CC1)=N\NC(=O)c1cc2ccccc2cc1O,-,-,-,-,-
CCOc1ccccc1/C=N/NC(=O)c1c(C)nc2ccc(Br)cn12,-,-,-,-,-
S=c1[nH]nc(COc2ccccc2)n1/N=C/c1c(Cl)cccc1Cl,-,-,-,-,-
Cn1cc(S(=O)(=O)N2CCc3ccccc32)cc1C(=O)Nc1ccc(Cl)cc1,-,62,-,-,-
CCOC(=O)c1cnn(-c2ccc(NS(=O)(=O)c3ccc(Cl)cc3)cc2)c1C(F)(F)F,-,-,55,-,-
COc1cccc(N=Cc2c(O)c3ccccc3oc2=O)c1,-,-,-,-,-
O=C(Nc1nc(-c2ccc3c(c2)OCCO3)cs1)c1ccco1,-,-,56,-,-
CC[C@H]1OC(=O)[C@H](C)[C@@H](O[C@H]2C[C@@](C)(OC)[C@@H](O)[C@H](C)O2)[C@H](C)[C@@H](O[C@@H]2O[C@H](C)C[C@H](N(C)C)[C@H]2O)[C@](C)(O)C[C@@H](C)C(=NOCOCCOC)[C@H](C)[C@@H](O)[C@]1(C)O,.,-,107,-,-
SMILES,Calb FLC,Platelet DG rel,SKKanGAS inh,CR mimetic SO,PolyA inh
Cc1ccc(N=C2CCCN2Cc2ccccc2)c(C#N)c1,-,-,-,-,-
COc1ccc(CN(C)S(=O)(=O)c2ccc3c(c2)OCCO3)cc1,-,-,50.9,-,-
Cc1ccccc1N1CC(C(=O)N2CCCCCC2)CC1=O (stereo unspecified),-,.,-,-,-
O=C(c1cc(COc2ccc(F)cc2Cl)on1)N1CCSCC1,-,-,-,-,-
COc1ccc(NC(=O)CSc2nc3nc(-c4cccs4)cc(C(F)(F)F)c3c(=O)[nH]2)c(OC)c1,-,-,54,-,-
O=C(c1cc2ccccc2cc1O)N1CCCC1,-,-,-,-,-
COc1cccc(C2/C(=C(/O)c3ccc(C)cc3)C(=O)C(=O)N2Cc2ccco2)c1 (stereo unspecified),94,-,-,-,-
N=C1/C(=C\c2ccc(OC(=O)c3ccccc3Cl)cc2)C(=O)N=C2SC(N3CCOCC3)=NN12,-,-,53,-,-
COc1ccc(NC2CCCN(C(=O)CCC(=O)c3ccc(F)cc3)C2)cc1 (stereo unspecified),-,-,-,-,-
CCC1=NNc2cccc3c(OC)ccc1c23,-,-,-,55,-
CC(=O)Nc1ccc(S(=O)(=O)N2CCN(C(=O)c3ncoc3-c3ccccc3C)CC2)cc1,-,-,-,-,-
CCN(c1ccccc1)S(=O)(=O)c1ccc(Cl)c(NC(=O)CN2C(=O)NC3(CCCC3)C2=O)c1,96.2,-,-,-,-
COc1ccc(NS(=O)(=O)c2cccc(NC(=O)CCC(=O)c3ccc(Cl)cc3)c2)cc1,-,-,51,-,-
CC(=O)Nc1ccc(N)cc1,.,.,.,-,.
Cc1cc(NC(=O)c2ccc(C)s2)n(-c2nc3ccccc3[nH]2)n1,-,-,52,-,-
CC(C)C[C@@H](C(=O)NCc1ccco1)N1C(=O)N2CCc3c([nH]c4ccccc34)[C@@]2(C)C1=O,-,-,-,-,-
O=C(Nc1ccc2c(c1)CCC2)c1cc(S(=O)(=O)Nc2ccc(F)cc2)c(Cl)cc1Cl,-,-,103,-,-
CN1C(=O)/C(=C/C=C2\SCCN2C)SC1=S,-,-,-,.,-
O=C(Nc1ccccn1)c1c(O)c2cccc3c2n(c1=O)CCC3,-,?,-,-,-
Cc1ccc2c(c1)N(C(=O)CCC(=O)N1CCC(C(N)=O)CC1)CCO2,-,-,-,-,-
O=C(NCc1ccco1)C(c1ccccc1)N(CC1CCCO1)C(=O)Cn1nnc2ccccc21 (stereo unspecified),-,-,-,-,-
COc1ccc(-n2c(SCC(=O)Nc3cccc4ccccc34)nc(O)cc2=O)cc1,-,-,-,-,-
CC(=O)Nc1ccc(S(=O)(=O)n2nc(-c3ccc(C)cc3)nc2N)cc1,-,-,-,-,-
Cc1onc(-c2ccccc2)c1C(=O)NC(=S)NNC(=O)c1ccccc1O,-,-,87,-,-
Cc1ccc2c(c1)NC(=O)C(CC(=O)Nc1ccc(Br)c(C)c1)O2 (stereo unspecified),-,-,-,-,-
COCCN1C(=O)C(O)=C(C(=O)c2ccco2)C1c1cccc(Oc2ccccc2)c1 (stereo unspecified),99,-,-,-,-
COc1c(N2CCN(C(=S)NCc3ccccc3)C(C)C2)c(F)cc2c(=O)c(C(=O)O)cn(C3CC3)c12 (stereo unspecified),-,-,106.2,-,-
C/C(=N\Nc1ncnc2sc(C)c(C)c12)c1ccccn1,-,-,-,36,-
